CSC inhib: blocks cancer stem cells; cancer stem cell-like cells viability, luminescence; inhibition, % at 7.5 µM; 1.1% of 300,000 active; in the data active means inhibition above about 75%; inconclusive means no clear call, values can overlap the other calls; tested in HMLE shEcad cells
SKKanGAS inh: blocks kanamycin growth of S. pyogenes SKKanGAS strain. BacTiter-Glo, 6 h. inhibition, % at 7.5 µM. 1.3% of 300,000 active;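 active means mean replicate score, as percent of positive control median, at least 50; inconclusive means mean below 50 but one replicate at or above 50; inactive means mean and every replicate below 50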;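 further: strain carries kanamycin resistance gene driven by streptokinase promoter and grows in 40 µg/ml kanamycin; loss of luminescence reflects streptokinase promoter inhibition or plain growth inhibition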
Mdm2 MdmX PPI: human Mdm2/MdmX binding inhibition; SaOS-2 split-luciferase Mdm2/MdmX complementation, luminescence; O15151+Q00987; inhibition, % at 8 µM; AID 485346; 3% of 330,000 active;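 active means inhibition of at least 50% at 8 µM in the primary screen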
NR3A LBD binder: modulators (binders) of human NR3A ligand-binding domain; NR3A LBD differential scanning fluorimetry, Tm shift; 0% = protein alone, 100% = glycine-bound protein; 2.5% of 340,000 active; AID 1259313; Tm shift relative to glycine control, % at 25 µM;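 active means melting temperature shift of at least 10% of the positive control shift, at one fixed dose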
MPTP inh: blocks calcium-induced mitochondrial swelling | isolated mouse mitochondria, Ca2+ swelling absorbance, 30 min | inhibition, % at 10 µM | 1.4% of 360,000 active;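 active means inhibition of 50% or more, scaled per plate between neutral and stimulator controls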
Beta cell apopt: blocks beta cell apoptosis; INS-1E cytokine-induced death, ATP luminescence, 48 h; percent of positive-control rescue, neutral wells zero; 0.8% of 300,000 active; protection from apoptosis, % (no concentration beside the values);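 active means Every replicate reaches about 75%, or at least half do and their mean reaches it too, limit read from the data; inconclusive means At least half of replicates reach the limit but their mean does not; inactive means Under half of replicates reach the limit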;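 further: higher means more ATP so stronger rescue from cytokine killing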
Mdm2-MdmX conf: confirmation of human Mdm2/MdmX interaction inhibitors. inhibition, % at 8 µM. shares compounds with Mdm2 MdmX PPI. 55% of 10,000 active. AID 489028. Mdm2-MdmX binding, luminescent assay; in the data active means inhibition above about 40%
FLuc counter: inhibits full-length luciferase, flagging false Mdm2/MdmX hits. shares compounds with Mdm2 MdmX PPI. SaOS-2 full-length luciferase counterscreen, luminescence. inhibition, % at 8 µM. 77% of 6,200 active;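 active means mean inhibition at 8 µM reaching about 37%, which flags the compound as non-specific, limit read from the data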;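 further: p53-null SaOS-2 cells with luciferase driven by a doxycycline-inducible promoter; compound on cells about two nights before reading with doxycycline added after day one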
Large screens that a line does not name were inactive (follow-up assays come after a bar, where shown); ! = repeats disagree. An excerpt weighted towards active compounds, which were near 6.9% of everything screened.

Cc1c(C)c2ccc(OCC(=O)Nc3ccccn3)c(C)c2oc1=O	Mdm2 MdmX PPI 88 | Mdm2-MdmX conf 90 | FLuc counter 52
COC(=O)c1c(-c2ccc(S(C)(=O)=O)cc2)sc2cc(OC)ccc12	none (no result: SKKanGAS inh)
C/C(=N\NC(=O)c1nnn(-c2nonc2N)c1CN(C)c1ccccc1)c1ccccc1O	CSC inhib 97.7, SKKanGAS inh 50.4, Mdm2 MdmX PPI 69.4, NR3A LBD binder 13.9, Beta cell apopt 90.4 | Mdm2-MdmX conf 76.5 | FLuc counter inactive
COc1ccc2c(c1)-c1c(ssc1=S)C(C)(C)N2C(=O)CSC1=NCCS1	Mdm2 MdmX PPI 64 | Mdm2-MdmX conf inactive
Cc1ccc(C(=O)NCc2ccc(F)cc2)cc1NC1=NC2CS(=O)(=O)CC2S1 (stereo not given)	none
Cc1cc(=O)[nH]c(N=N/C(=N/Nc2ccccc2C)c2ccccc2)n1	Mdm2 MdmX PPI 69, Beta cell apopt 93 | Mdm2-MdmX conf 82 | FLuc counter 49
Cc1nnn(-c2nonc2N)c1C(=O)N/N=C/c1ccccc1O	Mdm2 MdmX PPI 56, NR3A LBD binder 30, Beta cell apopt 85 | Mdm2-MdmX conf 61 | FLuc counter 51
c1ccc(-c2nc3c4ccccc4ccn3c2Cc2ccsc2)cc1	none (no result: CSC inhib, SKKanGAS inh, Mdm2 MdmX PPI, NR3A LBD binder, Beta cell apopt)
COc1cccc(NC(=O)CN(C)CC(=O)Nc2cccc(C(F)(F)F)c2)c1	none
CCC(=O)NC(c1ccccc1OC)c1ccc2cccnc2c1O (stereo not given)	CSC inhib 93, Mdm2 MdmX PPI 70, Beta cell apopt 109 | Mdm2-MdmX conf 60 | FLuc counter inactive
Cc1cc(Cn2nc(C(=O)NCc3cccc(Br)c3)cc2-c2ccccc2)on1	none (no result: SKKanGAS inh)
COc1ccc(-c2nc(N)nc(C)c2Oc2ccccc2Br)c(O)c1	CSC inhib 83, Mdm2 MdmX PPI 67 (no result: SKKanGAS inh) | Mdm2-MdmX conf 65 | FLuc counter 53
CCOC(=O)c1sc2nc(CSc3ccccc3Cl)[nH]c(=O)c2c1C	Mdm2 MdmX PPI 52 | Mdm2-MdmX conf inactive
COc1ccc2c(C(=O)NCc3ccc4c(c3)OCO4)c(-c3ccc(S(C)(=O)=O)cc3)sc2c1	Mdm2 MdmX PPI 84, Beta cell apopt inconclusive (no result: CSC inhib, SKKanGAS inh) | Mdm2-MdmX conf inactive
Cc1nn(-c2ccc(F)cc2)c(Cl)c1/C=C1\C(=O)Nc2ccccc21	CSC inhib 78.6, Mdm2 MdmX PPI 59.2 (no result: SKKanGAS inh) | Mdm2-MdmX conf 61.8 | FLuc counter 67.9
CSc1nnc2c3ccccc3n(CCc3ccccc3)c2n1	Mdm2 MdmX PPI 81.6 | Mdm2-MdmX conf 90.4 | FLuc counter 42.2
COc1ccc(NC(=O)C(c2ccc(C#N)cc2)n2c(=O)c(-c3ccco3)nc3ccccc32)cc1 (stereo not given)	none (no result: CSC inhib, SKKanGAS inh, Mdm2 MdmX PPI, NR3A LBD binder, Beta cell apopt)
O=C(Cc1ccc(NC(=O)C2CCN(C(=O)C3CC3)CC2)cc1)Nc1cccc(C(=O)N2CCCC2)c1	none (no result: CSC inhib, SKKanGAS inh, Mdm2 MdmX PPI, Beta cell apopt)
Cc1cc(Oc2nc3c(C)cccn3c(=O)c2/C=C(\C#N)S(=O)(=O)c2ccc(Cl)cc2)ccc1Cl	Mdm2 MdmX PPI 57 | Mdm2-MdmX conf inactive
CC(=O)n1cc([C@@H]2C=C(C(=O)NCc3ccccc3)O[C@H](OCc3ccc(CO)cc3)C2)c2ccccc21	none
COC(=O)c1ccccc1S(=O)(=O)N1CCC(C(=O)N(C)CCOc2ccccc2)CC1	none
CCOc1nc(Nc2ccc(OC)cc2)nc(N2CCOCC2)n1	none
CC1=C(C(=O)OCc2ccc3c(c2)OCO3)C(c2cccc([N+](=O)[O-])c2)NC(=O)N1 (stereo not given)	none | Mdm2-MdmX conf 70 | FLuc counter 45
Cc1cc(C)c2ccc3c(C)c(C)nc3c2[nH]1	Mdm2 MdmX PPI 69.9 (no result: SKKanGAS inh) | Mdm2-MdmX conf 42.2 | FLuc counter 45.5
CN(C)c1ccc(NC(=O)CN2C(=O)c3ccccc3C2=O)cc1	none
Cc1ccc(S(=O)(=O)N/N=C/c2cccn2-c2ccc(Cl)cc2)cc1	none (no result: Beta cell apopt)
C/C(=N\NS(=O)(=O)c1c(C)cc(C)cc1C)c1ccncc1	none
COc1ccc(-c2cc(=O)oc3c(C)c(OC(=O)c4cccs4)ccc23)cc1	Mdm2 MdmX PPI 85 (no result: SKKanGAS inh) | Mdm2-MdmX conf 47 | FLuc counter inactive
Cc1ccc(C(O)(c2ccccc2)c2ccccc2C(C)N(C)C)c(C)c1 (stereo not given)	Mdm2 MdmX PPI 62 | Mdm2-MdmX conf inactive
Cc1ccc(C(C)(C)C)cc1S(=O)(=O)Nc1cccc(C(=O)N2CCN(c3ccccn3)CC2)c1	none (no result: CSC inhib, SKKanGAS inh, Beta cell apopt)
CCCCN(C=O)c1c(CC)nc2ccc(C(=O)N(C)Cc3ccccc3)cn12	none (no result: CSC inhib, SKKanGAS inh, Mdm2 MdmX PPI, NR3A LBD binder, Beta cell apopt)
CCOC(=O)[C@@H]1[C@H]2COc3ccccc3[C@H]2N2C(=O)N(c3cccc(Cl)c3)C(=O)[C@@]12C	none
CCCOC(=O)c1ccc(Oc2c(-c3ccc(OCC)cc3O)n[nH]c2C)cc1	CSC inhib 136.9, SKKanGAS inh 62.5, Mdm2 MdmX PPI 71.4, NR3A LBD binder 30.5 | Mdm2-MdmX conf inactive
COc1ccc(CN2CCN(CCC(C)C)C(CCO)C2)cc1Cn1cncn1 (stereo not given)	none
CCCCCCSc1ccc(-c2nc3cnccn3c2NC2CCCCC2)cc1	none (no result: CSC inhib, SKKanGAS inh, Mdm2 MdmX PPI, NR3A LBD binder, Beta cell apopt)
COc1ccc2oc(C(=O)OCC(=O)NC3CCS(=O)(=O)C3)c(C)c2c1 (stereo not given)	none (no result: CSC inhib, SKKanGAS inh, Mdm2 MdmX PPI, NR3A LBD binder, Beta cell apopt)
COc1ccccc1OCC(O)Cn1c(=N)n(Cc2ccccc2)c2ccccc21 (stereo not given)	none
Cc1cc(C)cc(OCc2nc3ncc(Br)cc3[nH]2)c1	Mdm2 MdmX PPI 81.2 | Mdm2-MdmX conf 73.7 | FLuc counter inactive
CCOC(=O)c1cc(S(=O)(=O)N(C)Cc2ccccc2)cn1C	none
Cc1ccc(-c2cc(C(=O)N/N=C/c3ccccc3O)n[nH]2)o1	CSC inhib 78.7, Mdm2 MdmX PPI 53.3, NR3A LBD binder 30.9 | Mdm2-MdmX conf 52.9 | FLuc counter 47.0
COc1ccc2c(c1)C(=O)C(=O)N2CC1COc2ccccc2O1 (stereo not given)	Mdm2 MdmX PPI 54 | Mdm2-MdmX conf inactive
CCN(CC)c1ccc(/C=N/NC(=O)c2nnn(-c3nonc3N)c2C(C)C)c(O)c1	SKKanGAS inh 59, Mdm2 MdmX PPI 72, NR3A LBD binder 19, Beta cell apopt 91 | Mdm2-MdmX conf 88 | FLuc counter inactive
COc1cc([N+](=O)[O-])cc(/C=N/NC(=O)c2cccnc2)c1O	SKKanGAS inh 88, Mdm2 MdmX PPI 55 | Mdm2-MdmX conf 52 | FLuc counter 51
Cc1ccccc1C(=O)O/N=C/c1c(N2CCOCC2)n(C)c2ccccc12	Mdm2 MdmX PPI 53.2 | Mdm2-MdmX conf inactive
CCc1ccc(OCCNC(=O)c2ccccc2SCc2ccccc2)cc1	Mdm2 MdmX PPI 79.6 | Mdm2-MdmX conf 79.5 | FLuc counter 57.4
NS(=O)(=O)c1ccc(N/N=C/c2cn(-c3ccccc3)nc2-c2ccccc2)c([N+](=O)[O-])c1	CSC inhib 139.9, Mdm2 MdmX PPI 84.0, Beta cell apopt 91.1 | Mdm2-MdmX conf inactive
COc1ccc(C2=NN(c3ccccc3)C(=O)/C2=C\c2ccc(O)c(OC)c2)cc1	none
